Measured values: PubChem BioAssay AID588676 (Johns Hopkins Ion Channel Center, 2011)
In all, about 310,000 compounds went through this assay and about 3,900 (1.3%) were called active.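 The calls were made as follows: active = calcium-response B-score plate-corrected more than 3 library SD below zero, starting fluorescence within 5 deviations, no agonist response on first addition; inactive = the rest.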 Many of the other results were omitted from the sample, so actives are more common in it than they were.

Target: Mas-related G-protein coupled receptor member X1 (Homo sapiens) (UniProt Q96LB2)
Test: blockade of BAM8-22-evoked MrgX1 calcium response – HEK293 cells, Fluo-4 calcium flux, primary screen (AID 588676);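 as to B-score: peak minus trough fluorescence over baseline after final BAM8-22 challenge near maximal dose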
Conditions: Fluo-4, BAM8-22 antagonism, at 10 µM; active compounds read low

Sequence of Mas-related G-protein coupled receptor member X1 (Homo sapiens) (Q96LB2 whole entry, looked up): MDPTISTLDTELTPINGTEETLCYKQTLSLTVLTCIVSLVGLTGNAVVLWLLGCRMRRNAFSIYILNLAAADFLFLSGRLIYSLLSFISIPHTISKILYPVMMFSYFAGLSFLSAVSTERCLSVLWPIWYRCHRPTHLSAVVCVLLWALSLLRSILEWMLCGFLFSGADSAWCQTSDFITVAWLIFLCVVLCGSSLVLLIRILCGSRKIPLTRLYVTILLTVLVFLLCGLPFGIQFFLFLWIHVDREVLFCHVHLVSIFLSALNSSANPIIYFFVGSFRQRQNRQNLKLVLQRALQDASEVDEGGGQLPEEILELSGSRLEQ

B-score, inactive:
O=C(CSc1ncccn1)NCCc1ccccc1, CCN(C(=O)CSc1nnnn1-c1ccccc1OC)C1CCS(=O)(=O)C1 (configuration not stated), CCN(CC)c1ccc(NC(=O)CN2CCN(c3ccccn3)CC2)cc1, O=C(COc1ncnc2ccccc12)NC(=O)NCc1ccccc1, COc1ccc(NC(C(=O)Nc2cccc(C(C)=O)c2)c2ccccc2)cc1 (configuration not stated), COc1cc(CN2CCNC(=O)C2CC(=O)NCCc2ncccc2C)cc(OC)c1 (configuration not stated), CN1CCCN(S(=O)(=O)c2ccc3c(c2)OCCO3)CC1, O=C(CN1CCCC1)N1CCN(c2ccccc2)CC1, COc1ccc(N2CC(NS(=O)(=O)c3ccc4ccccc4c3)CC2=O)cc1 (configuration not stated), Cc1ccccc1N1CC(C(=O)Nc2ccc(S(=O)(=O)N3CCCC3)cc2)CC1=O (configuration not stated), COc1ccc(-c2ocnc2C(=O)Nc2ccc3c(c2)CCC3)cc1, CN1C(C(=O)NCC2CC2)CC2Cn3c(nc4ccccc43)C21 (configuration not stated), O=[N+]([O-])c1ccc(F)cc1Oc1nc(-c2cccnc2)nc2ccccc12, COc1ccc(COC(=O)c2ccc(Cl)c(S(=O)(=O)N3CCOCC3)c2)cc1F, Cc1c(CCO)c(=O)[nH]n1C(=O)c1c(F)cccc1F, Cc1ccc2oc(=O)c3cnn(CC(=O)N(Cc4ccco4)C4CCCCC4)c3c2c1, CN(C)CCCn1c(=O)n(Cc2ccccc2)c(=O)c2c3c(sc21)CCCCC3, CCS(=O)(=O)N1Cc2ccccc2CC1C(=O)Nc1nc2ccc(F)cc2s1 (configuration not stated), O=[N+]([O-])c1ccc(NC(=S)N2CCN(c3ccccn3)CC2)cc1, COc1ccc(C(=O)Nc2c(N)nc(SCC(=O)Nc3ccc(C(C)=O)cc3)[nH]c2=O)cc1, CCOC(=O)C1=C(c2ccc(OC)cc2)C(=O)c2ccccc2C1=O, CC(OC(=O)CCCOc1ccccc1)C(=O)Nc1ccc(Cl)cn1 (configuration not stated), CC(C)N(Cc1ccccc1)C(=O)COC(=O)c1ccccc1SCC(=O)N1CCCC1, CN(C)C(=O)N=NC(=O)N(C)C, CO/N=C(/CS(=O)(=O)c1ccc(Br)cc1)c1ccc(OC)cc1, Cc1cc(NC(=O)CSC2=NS(=O)(=O)c3cc(Cl)ccc3N2)no1, CC(Oc1ccccc1F)C(=O)NN (configuration not stated), CCN(CC)S(=O)(=O)c1ccc(N(C)Cc2cccc(OC)c2OC)nc1, COc1ccc(/C=N/NC(=O)c2cc(-c3cccc(C)c3)nc3ccccc23)cc1O, CC(C)(C)c1ccc(/C=C2\Oc3c(ccc(O)c3CN3CCN(CCO)CC3)C2=O)cc1, CCOC(=O)c1cn(CC(=O)Nc2ccc(C(C)C)cc2)nn1, CC1=NN(c2cccc(Cl)c2)C(=O)C12CC(C)=C(C)CS2 (configuration not stated), COC(=O)COc1ccc(S(=O)(=O)Nc2ccc(NC(C)=O)cc2)cc1, CCOC(=O)c1sc(NC(=O)CSc2nnc(-c3ccco3)o2)c(C(=O)OCC)c1C, O=C(NNC1=NCCC1)c1cccc(S(=O)(=O)N2CCCCC2)c1, Cc1ccc(Nc2cc(=O)n(C3CCCCC3)c(=O)[nH]2)cc1C, COc1ccc(C(=O)NCc2nnc(SCC(=O)NC3=NCCS3)n2C)cc1, CC(=O)Nc1ccc(Oc2ccc3c(c2)C(=O)NC3=O)cc1, CC(C)=C1C2CCC1C1C(=O)N(NC(=O)c3ccco3)C(=O)C21 (configuration not stated), O=C(O)CCCN1C(=O)c2ccccc2Sc2ncccc21, CN1CCN(NC(=O)Nc2ccc(Br)cc2)CC1, Cc1cccc(N2CCN(C(=O)C3CCN(S(=O)(=O)c4cnc[nH]4)CC3)CC2)c1C, COc1ccc(S(=O)(=O)N2CCC(C(=O)NCCC(=O)NCc3cccc(OC)c3)CC2)cc1, COCC(=O)Nc1ccc(Br)cc1, Brc1ccc2c(c1)[C@H]1OCC[C@H]1[C@@H](c1cccs1)N2, COc1ccc(N2CCN(CCCNC(=O)C3CCN(S(=O)(=O)N4CCOCC4)CC3)CC2)cc1, Cc1cccc(N2CCN(C(=O)/C=C/c3ccco3)CC2)c1C, CCCCN(C(=O)CCNC(=O)NC12CC3CC(CC(C3)C1)C2)c1c(N)n(CCCC)c(=O)[nH]c1=O, Cc1ccc(C(=O)NC2CCN(C(=O)Nc3ccccc3Cl)CC2)cc1, Cc1cccc(N(C(=O)c2csnn2)C(C(=O)NCc2ccccc2)c2ccncc2)c1 (configuration not stated), O=C(NCCCN1CCOCC1)c1ccc([N+](=O)[O-])cc1[N+](=O)[O-], Cc1ccc(NC(=O)/C(=C/c2ccc([N+](=O)[O-])cc2)NC(=O)c2ccccc2)cc1, O=C(CN1CCCCCC1)Nc1c(Cl)cc(Cl)cc1Cl, COc1ccc(C(C#N)Nc2ccccc2C)cc1 (configuration not stated), CN1CCN(c2ccccc2NC(=O)COc2ccc(C3CCCCC3)cc2)CC1, CCc1ccc2[nH]c(=O)c(Cc3ccccc3)c(O)c2c1, CCn1ccnc1CN(C)C(=O)c1cc(COc2ccc(Cl)cc2OC)on1, CC(Sc1cccc[n+]1[O-])C(=O)Nc1cccc(S(=O)(=O)N2CCOCC2)c1 (configuration not stated), COc1ccc(CCNC(=O)C2CC3Cn4c(nc5cc(C)c(C)cc54)C3N2C)cc1 (configuration not stated), Clc1ccc(CSc2nnc3c(n2)[nH]c2ccccc23)cc1, Cc1nc(N=C(N)N)nc2c(C)cccc12, CC1CCC(N2CC(=O)N(Cc3ccc4c(c3)OCO4)C(c3ccc(F)cc3)C2=O)CC1 (configuration not stated), Cc1nccn1CCCNC(=O)CC1C(=O)NCCN1Cc1ccc(Cl)c(F)c1 (configuration not stated), O=C(CSc1nnc(-c2c[nH]c3ccccc23)n1-c1ccc(F)cc1)NCc1ccco1, CCOC(=O)CSc1nnc(-c2ccc([N+](=O)[O-])cc2)o1, CCOC(=O)C1CCN(C(=O)COC(=O)C2CCN(S(=O)(=O)c3ccc4c(c3)OCCO4)CC2)CC1, CC1(C)CC(=O)C=C(N2CCCC2)C1, O=C(Nc1cc(C(F)(F)F)ccc1Cl)c1cc2nc3c(c(C(F)(F)F)n2n1)CCCC3, COc1ccc(-n2c(SCC(=O)NCc3cccs3)nnc2-c2ccoc2C)cc1, CC(C)OCCCNC(=O)c1cc(Sc2ccc(F)cc2)nc2ccccc12, O=C(CCn1c(=S)[nH]c2cc3c(cc2c1=O)OCO3)NCc1ccc(Cl)cc1, O=C(COc1coc(CN2CCN(c3ccccc3)CC2)cc1=O)Nc1ccccc1F, CCOC(=O)[C@H]1[C@H]2COc3ccc(OC)cc3[C@@H]2N2C(=O)c3ccc(F)cc3NC(=O)[C@@]12C, N#CC1=C(N)C(C#N)(C#N)[C@H](c2ccsc2)[C@H]2COCC=C12, CC(NC(=O)CNC(=O)Cc1cccc2ccccc12)c1ccc(S(N)(=O)=O)cc1 (configuration not stated), Cc1c(C)c(C)c(S(=O)(=O)NCCc2ccccn2)c(C)c1C, O=C(N/N=C/c1ccco1)c1ccc(C(=O)N/N=C/c2ccco2)o1, COC(=O)C(C(=O)Nc1cccc(C)n1)C1CCCCCC1 (configuration not stated), COC(=O)c1c(NC(=O)COc2ccc(Cl)cc2Cl)sc2c1CC(C)(C)NC2(C)C, Oc1cc(O)c2c(c1)OC(c1ccc(O)c(O)c1)C(O)C2 (configuration not stated), CC(C)(C)NC(=O)NC(=O)COC(=O)C1(C)CC1(Cl)Cl (configuration not stated), COc1cccc(N(CC(=O)Nc2cccc(N(C)S(C)(=O)=O)c2)S(C)(=O)=O)c1

B-score, active:
CCS(=O)(=O)c1ccc2c(c1)N(S(=O)(=O)c1ccccc1)CC(C(=O)O)O2 (configuration not stated) -4.74, O=C1CCCc2c1nc(-c1cccc(Cl)c1)n2O -7.62, Cc1ccc(S(=O)(=O)N2[C@@H](c3cccc(Cl)c3)C(C(=O)O)=CC[C@H]2c2ccc(Cl)c(Cl)c2)cc1 -6.18, Cc1ccc(C(C(=O)NC2CCCCC2)N(C(=O)c2csnn2)C2CC2)o1 (configuration not stated) -7.09, c1ccc(COc2ccccc2CNCc2cccnc2)cc1 -6.34, Cc1cc(=O)oc2cc(NC(=O)C3CC(=O)N(Cc4ccccc4)C3)ccc12 (configuration not stated) -7.83, FC(F)(F)c1cc(-c2cccs2)nc(NCc2ccco2)n1 -5.29, CCOc1ccccc1C1CC(c2ccc(Cl)cc2)Nc2nc(N)nn21 (configuration not stated) -7.74, CCCCCC(=O)N1CCN(S(=O)(=O)c2ccc3c(c2)OCCCO3)CC1 -12, Cc1ccc(Cc2cnc(N)s2)o1 -6.78, C=C(C)C1CC=C(C)/C(=N\NC(=O)CNc2ccccc2OC)C1 (configuration not stated) -6.1, O=C(CN1CCN(c2ccc(Cl)cc2)CC1)N1CCCC1 -6.44, COc1ccc(C(=O)NCc2nnc(SCCOc3ccccc3)n2C)cc1 -8.04, CC(=O)Nc1ccc(OC(=O)COc2ccc(Br)cc2)cc1 -4.53, O=C(C1CCN(S(=O)(=O)c2cnc[nH]2)CC1)N1CCN(Cc2ccc3c(c2)OCO3)CC1 -6, CCOc1ccc(NC(=O)COc2ccc(C(=O)N3CCC(C(N)=O)CC3)cc2OC)cc1 -8.23, COCc1nnc(NC(=O)c2ccc3c(c2)OCO3)s1 -5.8, CCc1nnc(NC(=O)CSc2nc3c(c(=O)n2-c2ccccc2OC)SCC3)s1 -5.85, COc1ccc(C(=O)Nc2c(N)nc(SCC(=O)N3CCC(C)CC3)[nH]c2=O)cc1OC -5.91, O=[N+]([O-])c1cc(S(=O)(=O)CCCN2CCOCC2)ccc1F -6.04
